A selection: hits, their analogues and other compounds. The true share with any hit is near 19%.
IL-1B inflam inh: qHTS for Inhibitors of Inflammasome Signaling: IL-1-beta AlphaLISA Primary Screen; THP-1 LPS/ATP IL-1B secretion, AlphaLISA, 16 h; active compounds read low; activity change, % at 57.5 µM; 360,000 compounds, 4.7% hits; AID 743279, 2014; in the data active = activity change below about -50%; inconclusive = mostly about -30% to -49%
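Secreted IL-1B measured by AlphaLISA bead assay after 16 h compound exposure of THP-1 cells; compounds (final up to 57.5 uM) added 1 h before LPS (250 ng/mL) and ATP (1.25 mM) stimulation; lower signal means less secretion.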
HT1080NT lethal: qHTS for induction of synthetic lethality in tumor cells producing 2HG: qHTS for the HT-1080-NT fibrosarcoma cell line | HT-1080-NT fibrosarcoma viability, CellTiter-Glo ATP luminescence, 48 h | Potency, µM (doses to about 46.1 µM), for the others: top-dose activity, negative = less viability, usual class: cytotoxic | 360,000 compounds, 1.6% hits;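 also: NT is the 2HG producing partner of a matched IDH1 knockdown line; potency is read from the fitted curve at half-maximal effect; 0% = DMSO-treated cells and -100% = media-only wells without cells; nearly all actives have a fitted effect of over 55% in size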
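HT-1080-NT fibrosarcoma cells (2HG-overproducing), 750 cells/well in RPMI with 5% FBS, dosed after 2 h and incubated 48 h at 37C. CellTiter-Glo luminescence normalized to DMSO and no-cell wells; concentration-response curves fitted and classed.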
DT40 TDP1 CPT: qHTS for Inhibitors of human tyrosyl-DNA phosphodiesterase 1 (TDP1): qHTS in cells in presence of CPT; 420,000 compounds, 12% hits; chicken DT40 Tdp1-/-;hTDP1 cells + 20 nM CPT, ATP luminescence, 48 h; Potency, µM (titrated, usually from 46.2 µM), for inactives: at the highest dose activity change, negative = growth inhibition, actives largely listed as inhibitors; also: potency is read from the fitted curve at half-maximal effect; nearly all actives have a fitted effect of over 55% in size
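Chicken DT40 Tdp1-/- cells stably complemented with human TDP1 were seeded at 400 cells/well in medium containing 20 nM camptothecin, exposed to pin-transferred compounds, and grown at 37 °C for at least 48 hr. Viability was read as ATP luminescence.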
TDP1 cell noCPT: qHTS for Inhibitors of human tyrosyl-DNA phosphodiesterase 1 (TDP1): qHTS in cells in absence of CPT | AID 686978, 2013 | 420,000 compounds, 15% hits | DT40 Tdp1-/- hTDP1 cells, no CPT, ATP luminescence, 48 h | Potency, µM (titrated, usually from 46.2 µM), without a hit: top-dose activity change, negative = growth inhibition, hits mostly inhibitors; also: potency is read from the fitted curve at half-maximal effect; nearly all actives have a fitted effect of over 55% in size
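Cells were dispensed at 400 per well, compounds added by pin tool, plates incubated ≥48 hr at 37 °C, then CellTiter-Glo added for 30 min at room temperature before luminescence reading. Line: DT40 Tdp1-/- complemented with hTDP1; camptothecin omitted.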
HT1080 IDH1KD tx: qHTS for induction of synthetic lethality in tumor cells producing 2HG: qHTS for the HT-1080-IDH1KD cell line | HT-1080 IDH1 knockdown viability, ATP luminescence, 48 h | Potency, µM (series often up to 46.1 µM), for the others: top-dose activity, negative = toxicity, usual class: cytotoxic | 360,000 compounds, 2% hits | AID 686971, 2013;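 also: potency is read from the fitted curve at half-maximal effect; 0% = DMSO wells and -100% = cell-free medium wells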
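Viability of IDH1-knockdown HT-1080 fibrosarcoma cells was assessed by CellTiter-Glo after 48 h at 37 °C with titrated compound; concentration-effect curves were classified by fit quality and response size.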
Numbers without * were called inactive; ? = inconclusive; · = not tested or not shown; [ ] = remark or other dose. Unless noted, calls follow the shape of the dose curve; as a rule, active = well fitted curve in the direction sought with a large enough effect; inconclusive = small, poorly fitted or top-dose-only effect, or another doubt; inactive = no such curve, though single readings can be large; an effect the other way counts as inactive or inconclusive. Unless noted, % is scaled to controls: 0 for no effect and ±100 for the full control effect.

SMILES	IL-1B inflam inh	HT1080NT lethal	DT40 TDP1 CPT	TDP1 cell noCPT	HT1080 IDH1KD tx
COc1ccc(/C=C/c2c(-c3ccc(OC)cc3)oc(=O)c3cc(OC)c(OC)cc23)cc1	24.5	-3.3%	?	?	9.9%
Cc1ccc(NC(=O)CNC(=O)c2cccc(Cl)c2)nc1	5.1	10.2%	-19.1%	?	8.4%
CC(C)Cc1ccc(S(=O)(=O)NCc2nc3cccnc3n2Cc2ccccc2)cc1	·	·	?	18.4µM*	·
Cc1cc(=O)n2nc(N3CCC(C(=O)NCc4ccc(Cl)cc4)CC3)sc2n1	-9.9	-10.4%	-9.2%	?	-4.0%
COc1ccc(C(=O)CC(=O)C(=O)Nc2ccc(Cl)cc2)cc1	2.6	-1.6%	?	20.6µM*	?
CC(C)(C)c1nnc(SCC(=O)Nc2ccc(N3CCCCC3)cc2)n1N	3.0	-8.9%	-23.8%	-11.5%	-0.6%
COc1ccc(C(=O)N2CCN(C3CCC(c4ccccc4)CC3)CC2)cc1OC (centres undefined)	-15.2	1.3%	20.6µM*	14.6µM*	-19.7%
CSCCC(N)C(=O)O (centres undefined)	·	·	-17.3%	18.6%	·
Cc1ccc(NS(=O)(=O)c2ccc(C(=O)NCc3ccc(S(N)(=O)=O)cc3)cc2)cc1	-9.2	0.0%	?	?	2.9%
O=C(O)C(c1ccccc1)C1(O)CCC1 (centres undefined)	0.7	-2.3%	-23.8%	-5.9%	-4.1%
Cc1ccc(C)c(S(=O)(=O)N2CCCOC2CNC(=O)C(=O)NCc2ccncc2)c1 (centres undefined)	18.1	1.1%	-1.3%	13.5%	-0.2%
O=C(O)Cn1c(O)c(C2=c3ccccc3=NC2=O)sc1=O	0.0	-9.8%	?	-11.8%	-2.3%
CCCN(CC(=O)Nc1ccccc1C)C(=O)c1ccc(COc2ccccc2)cc1	-4.7	-9.1%	23.1µM*	?	-18.6%
Cc1cc2nc(NC(=O)C3(C)CCN(C)C3)[nH]c2cc1C (centres undefined)	-4.5	1.3%	-27.3%	-9.7%	14.4%
O=C(Nc1ncc(Cc2cccc(Cl)c2Cl)s1)c1ccc([N+](=O)[O-])cc1	2.5	5.3%	13µM*	16.4µM*	7.3%
CCN1CCN(c2cc(C)c3cc(NC(=S)N4CCN(c5ccc(F)cc5)CC4)ccc3n2)CC1	83.9	16.0%	20.6µM*	?	-6.7%
COc1ccccc1Cn1c(CNS(=O)(=O)c2ccc(CC(C)C)cc2)nc2cccnc21	·	·	20.6µM*	13µM*	·
S=C(NCc1ccc2c(c1)OCO2)NCc1ccc2c(c1)OCO2	30.7	-5.3%	2.6%	-8.6%	-4.7%
CCCOc1ccc(-c2c(C(=O)N/N=C/c3cccs3)nnn2-c2nonc2N)cc1	-21.2	-14.7%	?	1.5%	-1.5%
COc1ccc(-n2ncc3c2CC(C)(C)CC3NC(=O)c2ccc(OC)o2)cc1 (centres undefined)	0.0	7.8%	?	-17.5%	4.1%
Cc1ccc(-n2c(O)c(/C=N/NC(=O)C3COc4ccccc4O3)c3ccccc3c2=O)cc1 (centres undefined)	45.0	-8.7%	?	25.9µM*	-13.5%
O=C(C=Cc1cccc(Cl)c1)c1ccccc1	?	?	14.6µM*	23.1µM*	?
CCn1c(SCC(=O)NC2CCCC2)nc2c(c1=O)SCC2	31.9	8.1%	-13.8%	-3.1%	-0.3%
CCOc1ccc(CCNC(=O)Cn2c(=O)oc3ccccc32)cc1OCC	16.7	22.3%	-2.3%	8.7%	-6.8%
O=C(C[n+]1cc(-c2ccc(Br)cc2)n2c1CCCCC2)c1ccccc1	-55.7*	2.8%	?	16.4µM*	-19.1%
O=C(/C=C/c1ccc(Cl)cc1)N(Cc1cccs1)C1CCS(=O)(=O)C1 (centres undefined)	-9.5	-1.7%	?	?	-11.9%
CN(C)c1ccc(C=NNC(=S)Nc2ccc(F)cc2)cc1	?	-4.9%	3.66µM*	4.61µM*	-28.4%

Screening data from PubChem BioAssay.
